# ANO1 block = blocks the mouse calcium-activated chloride channel TMEM16A; Q8BHY3; HEK293 TMEM16A/YFP iodide influx fluorescence, ionomycin; normalized B-score (activity score, 25-100; higher = stronger inhibition) at 10 µM; AID 588511; 310,000 compounds, 1.2% hits;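 active means ratio plate-corrected score three or more library SD toward inhibition, starting fluorescence score within five deviations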;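 further: score derived from kinetic fluorescence span divided by baseline fluorescence per well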
# CRFBP-R2 agonist = CRF-BP/CRF-R2 complex agonism. HEK293 CRF-R2/CRF-BP, calcium dye fluorescence (FLIPR); percent of saturating CRF peptide response. activation, % at 13.2 µM. 350,000 compounds, 0.46% hits;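 active means activation of at least 50%, plus an integration ratio under a set limit after plate pattern correction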;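 further: plate controls were neutral control wells without compound for no effect and CRF at EC100 for full effect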
# Cardiac RTF inh = cardiac RTF calcium desensitization. P19429+P45379. IANBD-labeled cardiac RTF, Ca2+ fluorescence. inhibition, % at 7.15 µM. 340,000 compounds, 0.12% hits;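 active means inhibition above the mean inhibition of all tested compounds plus 3 SD, cut at about 17% in these data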;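 further: assay run at fixed EC70 calcium of 1.6 mM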
# TMEM16A act = activators or potentiators of mouse TMEM16A chloride channel; Q8BHY3; HEK293 TMEM16A/YFP-H148Q/I152L, iodide quench fluorescence; stronger effect = lower value; B-score at 10 µM; 340,000 compounds, 0.3% hits;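 active means fluorescence-ratio B-score plate-corrected deviation score at least 3 library SD below zero, with starting fluorescence score within 5 deviations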;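 further: channel opened by trigger with iodide after compound preincubation; score built on the fluorescence ratio of max minus min over baseline; more negative score means more quench and so TMEM16A activation or potentiation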
# CRFBP-R2 block = CRF-BP/CRF-R2 complex antagonism; inhibition, % at 11.8 µM; HEK293 CRF-R2/CRF-BP, CRF-induced calcium fluorescence; 350,000 compounds, 0.59% hits;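 active means inhibition of the ligand-induced calcium signal above about 50% at the single tested concentration, limit read from the data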
# RTF Ca sens act = increases calcium sensitivity of human cardiac regulated thin filaments. IANBD-labeled TnC RTF fluorescence at EC20 calcium; 0% EC20 calcium, 100% full calcium. AID 493008. activation, % at 7.2 µM. P19429+P45379. 340,000 compounds, 0.24% hits;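 active means activation above the mean over all tested compounds plus 3 SD, cut at about 30% in these data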;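 further: rise in fluorescence read as greater calcium sensitivity of cardiac thin filaments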
# * = called active by the depositor; i = inactive; nt = no result shown. Only some compounds are listed: those with a hit (about 2.4% of all), similar ones and a draw of the others.
SMILES,ANO1 block,CRFBP-R2 agonist,Cardiac RTF inh,TMEM16A act,CRFBP-R2 block,RTF Ca sens act
COc1ccc(C(=O)NNC(=S)NC(=O)c2cccnc2)cc1,i,-1.3,4.8,i,-2.1,-1.6
COc1cccc(C2C3=C(N=c4s/c(=C\c5cccc(O)c5)c(=O)n42)c2ccccc2CC3)c1OC (stereo not drawn),i,1.7,-2.2,i,-14.0,-13.9
Cc1ccc(NC(=O)C2CC(=O)N(C(C)C)C2)cc1Cl (stereo not drawn),i,1.8,-6.1,i,-6.2,0.1
COc1cccc(C2CCCN2Cc2nc(-c3cnccn3)no2)c1 (stereo not drawn),i,0.6,-16.5,i,116.0*,1.4
Cc1ccccc1CN(C)C(C)C(=O)Nc1ccccc1F (stereo not drawn),i,0.3,-5.2,i,4.7,0.7
O=C1C(Cl)=C(Nc2ccc3cn[nH]c3c2)C(=O)c2ccccc21,i,-3.8,3.9,i,95.1*,1.5
COc1ccc(NC(=O)c2cc(-c3ccccc3OC)on2)cc1,i,-0.1,1.4,i,54.5*,-2.1
O=C(Nc1cc(S(=O)(=O)N2CCCCC2)ccc1N1CCCCC1)C1CC1,i,1.3,-0.4,i,103.3*,-1.0
CCOC(=O)c1sc(NC(=O)CSc2nc(-c3ccco3)cc(C(F)(F)F)n2)c(C(=O)OCC)c1C,nt,8.8,-1.6,-7.66*,-13.4,2.4
Cc1ccccc1OCCC(=O)N1CCN(S(=O)(=O)c2ccc(Br)cc2)CC1,nt,1.7,4.7,i,3.5,-0.4
CCOC(=O)C1CCCN(C(=O)N2CCOCC2)C1 (stereo not drawn),25*,-1.7,-8.1,i,-10.2,4.5
N/C(=N\OC(=O)c1ccc2ccccc2c1)c1ccccc1Cl,i,-1.3,4.3,i,-6.6,-4.3
O=C(O)COCC(=O)Nc1ccc(OCCc2ccccc2)cc1,i,0.2,-1.8,i,-17.7,4.2
COc1ccccc1Oc1ccc2c(c1)C(=O)N(c1ccc(C)cc1)C2=O,i,8.2,2.0,-6.14*,18.4,-3.4
O=C(O)C(Cc1ccccc1)N1C(=O)/C(=C/c2cccc3ccccc23)SC1=S (stereo not drawn),100*,nt,nt,nt,nt,nt
COc1cccc(NC(=O)CSCc2n[nH]c(=O)[nH]2)c1,i,8.3,-7.7,i,8.1,-3.6
Nc1nc(SCC(=O)Nc2ccc(OCc3ccccc3)cc2)n[nH]1,i,-1.5,3.1,i,8.7,-0.4
Cc1ccc2nc3c(cc(S(=O)(=O)c4ccccc4)c(=N)n3Cc3ccco3)c(=O)n2c1,i,30.7,-7.4,i,-18.1,2.0
c1ccc2c(c1)oc1c(N3CCOCC3)ncnc12,i,4.9,-5.3,i,3.4,6.3
COC(=O)c1ccccc1NC(=O)c1nc(S(=O)(=O)Cc2ccccc2)ncc1Cl,i,-0.9,-3.6,i,54.3*,-6.4
CCN(C(=O)CCc1ccccc1)C1CCCCC1,i,0.4,1.4,i,-4.1,-0.5
c1csc(CN2CCOCC2)c1,i,-1.0,1.6,i,-3.9,2.6
CSc1ccccc1NC(=O)CSc1nnc(Cc2ccccc2)o1,i,0.2,-6.1,i,14.8,-2.0
Cc1cc(C)cc(NC(=S)N(Cc2ccc(Br)cc2)Cc2ccc(C(=O)O)cc2)c1,25*,-0.1,-1.1,i,13.4,-2.9
COc1cc2c3nnc(-c4ccc(F)cc4)c-3cn(Cc3ccc(C)cc3)c2cc1OC,i,0.1,-54.1,i,-7.2,41.3*
O=C(/C=C/c1ccc(O)c(O)c1)c1ccccc1O,100*,3.8,-17.9,i,1.7,5.7
Cc1ccc(C(=O)NCC(=O)OCc2csc(-c3ccccc3)n2)cc1,i,0.0,-14.9,i,-58.1,0.9
